# The campaign covered roughly 320,000 compounds. About 2,100 (0.66%) were called active. Inconclusive results (about 53%) are left out. The call rests on the fitted dose curve; in most records, active means well fitted inhibition curve with a large enough effect in the signal ratio, with a control signal flat (not every such curve was filed as active); inconclusive means small, poorly fitted or top-dose-only effect, or effect the other way, or a change in a side signal; inactive means flat fitted curve, though single readings scatter; the % refers to the signal ratio. The entries come from a sample that favours actives as a whole.
# Test: qHTS Assay for Lipid Storage Modulators in Drosophila S3 Cells;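 on cell number change: cells counted by Cell Tracker Red CMTPX staining in the red channel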; on lipid storage change, negative = inhibition: on the % scale 0 is the no-effect control and ±100 the full control effect
# Settings: BODIPY lipid droplet fluorescence, 18-24 h, cells fed with added oleic acid; cell number change: measured here: cell count max response; series mostly up to 46.1 µM; lipid storage change, negative = inhibition: at the top concentration
# Outline: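 Drosophila S3 cells loaded with oleic acid (400 uM, as added) and compounds at several concentrations; lipid droplets imaged by 488-nm laser-scanning cytometry, 500–530 nm intensity and object ratio to cell channel. Percent activity normalized to 20 uM Triacsin C.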
# Potency means the concentration at half of the fitted maximal effect.
SMILES,"lipid storage change, negative = inhibition",cell number change [%],Potency,outcome
COc1ccc(C2CC(C(F)(F)F)n3nc(C(=O)O)cc3N2)cc1OC (centres undefined),-2.01% (inactive),20.6,–,–
O=C(N/N=C/c1nn(-c2ccccc2)cc1-c1ccc(Cl)cc1)c1ccncc1,-4.31% (inactive),11.9,–,–
COc1cc2c(cc1OC)C1O[C@](CCCCN3C(=O)c4ccccc4C3=O)(C2)Oc2c1c(=O)oc1ccc(F)cc21,16.8% [at 9.22 µM] (inactive),-5.97,–,–
COCCNC(=O)CCCn1c(=O)c2cc(OC)c(OC)cc2n(CC(=O)c2ccc(Cl)cc2)c1=O,-0.141% (inactive),-4.78,–,–
COc1cc(C(=O)NCc2nnc(SCC(=O)Nc3cc(C)cc(C)c3)o2)cc(OC)c1OC,5.11% (inactive),6.53,–,–
C=CCSc1nnc(CC(OC)OC)n1-c1ccccc1,–,–,–,inactive
COc1ccc(CNC(=O)C(c2ccccc2F)N(C(=O)c2csnn2)C2CC2)cc1 (centres undefined),16.9% (inactive),9.27,–,–
CN(C)C(=O)c1cc(C(=O)c2ccccc2Br)c[nH]1,7.47% (inactive),10.8,–,–
CS(=O)(=O)N(CC(=O)NCC1CCCO1)c1ccc(Cl)c(Cl)c1 (centres undefined),-6.64% (inactive),-7.69,–,–
COc1ccc(NC(=O)CN(c2ccc([N+](=O)[O-])cc2)S(=O)(=O)c2ccccc2)c(OC)c1,5.04% (inactive),-1.88,–,–
Cc1c(Cl)cccc1NC(=S)N1CCC(N(C)CC2CCCO2)CC1 (centres undefined),5.5% (inactive),7.58,–,–
CC1(C)CC(=O)C=C(NCCc2ccccc2)C1,22.1% (inactive),5.18,–,–
COc1cccc(/C=N/N(C)C2=NS(=O)(=O)c3ccccc32)c1O,1.01% (inactive),12.6,–,–
CCC(C)[C@H](NC(=O)NCc1cccc(OC)c1)C(=O)O (some centres undefined),–,1.61,6.51 µM (active),–
COc1ccccc1CNC(=O)c1cccs1,14.8% (inactive),-14,–,–
Cc1cnc(C(=O)OCC(=O)NCCCc2ccccc2)cn1,–,-37.4,5.17 µM (active),–
O=C(NNC(=O)c1ccc(Br)s1)NC1CCCCC1,2.2% (inactive),8.62,–,–
CCOc1ccc(OCC)c(NC(=O)CCNS(=O)(=O)c2cc(Br)cnc2N)c1,–,-2.69,1.3 µM (active),–
COc1ccc(NC(=O)CSc2nnnn2C2CCCC2)cc1,15% (inactive),9.25,–,–
Cc1ccc(Cn2nnc3c(=O)[nH]c(C4CCN(S(=O)(=O)c5ccccc5)CC4)nc32)cc1,-14.5% (inactive),–,–,–
Cc1ccc(C(=O)Cn2c3[n+](c4ccccc42)CC(O)CS3)cc1 (centres undefined),8.6% (inactive),25.2,–,–
CCN(CC)C(=O)COC(=O)c1ccc(O)cc1,–,4.39,20.6 µM (active),–
CCOC(=O)CC(NC(=O)c1cc2ccccc2oc1=O)c1cccc([N+](=O)[O-])c1 (centres undefined),11.5% (inactive),11.6,–,–
COC(=O)CSc1n[nH]c(=S)s1,-3.44% (inactive),-9.98,–,–
O=C(c1cc(-c2ccc3c(c2)OCO3)on1)N1CCN(c2ccc(F)cc2)CC1,17.2% (inactive),27.5,–,–
CC(=O)CSc1ncnc2nc[nH]c12,1.08% (inactive),–,–,–

SMILES,"lipid storage change, negative = inhibition",cell number change [%],Potency,outcome
CC(=O)Nc1ccc(S(=O)(=O)NC2CC2)cc1,11% (inactive),-7.3,–,–
Cc1ccccc1-c1nc(CSc2nc3c(c(=O)[nH]2)CCC3)c(C)o1,29% (inactive),-21.7,–,–
Cc1ccc(CSCC(=O)NCc2ccco2)cc1,-0.179% (inactive),14.7,–,–
O=C(Nc1ccccc1)N(CCN1CCOCC1)Cc1cccc(Cl)c1,16.6% (inactive),-10.2,–,–
CCc1cccc(CC)c1NC(=O)C1SC(=Nc2ccccc2C)C(c2nc3ccccc3s2)=C1N (centres undefined),–,–,–,inactive
CCC(C)NC(=O)C(Cc1ccccc1)NS(=O)(=O)c1ccc2c(c1)CCC(=O)N2 (centres undefined),–,1.42,20.6 µM (active),–
Cc1ccccc1Nc1nnc(SCC(=O)Nc2ccccc2[N+](=O)[O-])s1,-4.62% (inactive),-4.61,–,–
CCn1c(SCC(=O)NC2CC2)nnc1C(C)Oc1ccccc1 (centres undefined),5.84% (inactive),–,–,–
CCn1cc([N+](=O)[O-])c(C(=O)N2CCCC2)n1,–,-10.5,29.1 µM (active),–
N#Cc1ccccc1OCC(=O)NCC(c1ccc(F)cc1)N1CCOCC1 (centres undefined),14.4% (inactive),17.7,–,–
CCOC(=O)c1ccc(NC(=O)CSc2nnc(-c3ccncc3)n2C)cc1,21.9% (inactive),3.98,–,–
CCC1=C(OC(=O)N(CC)CC)N2C(=O)OC(=NCc3ccccc3)[C@]2(C)[C@H]2C1=CC[C@H]1C(=O)N(c3ccccc3)C(=O)[C@H]12,10.2% (inactive),11.7,–,–
Cc1ccc(Cn2c(=N)c(C(=O)NCCN3CCOCC3)cc3c(=O)n4ccccc4nc32)cc1,-18.6% (inactive),21.5,–,–
COc1cc(OC)cc(C(=O)NC(C)CNc2ccc(Cl)cc2[N+](=O)[O-])c1 (centres undefined),–,-19.1,16.4 µM (active),–
COCCCn1c(SCC(=O)Nc2ccc(C)cc2)nc2ccccc2c1=O,-20% (inactive),-12.3,–,–
O=C(CN1C(=O)/C(=C\c2cccs2)SC1=S)Nc1cccc(C(=O)O)c1,-1.3% (inactive),24,–,–
COCCNC(=O)CN1CCC(NC(=O)c2ccco2)CC1,6.44% (inactive),-1.29,–,–
COc1ccccc1NC(=O)c1ccc(-c2ccccc2[N+](=O)[O-])o1,–,–,–,inactive
COc1ccccc1OCC(=O)Nc1ccccc1C(=O)N1CCCCC1,-14.5% (inactive),–,–,–
CN(c1ccccc1)S(=O)(=O)c1ccc(C(=O)NCc2ccccc2F)cc1,–,-21.4,13 µM (active),–
COc1ccc(S(=O)(=O)NC2CCCC2)cc1NC(C)=O,-1.83% (inactive),17.4,–,–
Cc1cc(C)cc(C(=O)N2CCC3(CC2)NCCc2[nH]cnc23)c1,–,–,–,inactive
COc1ccc(C(O)(C(=O)NNc2ccc(C)cc2)c2cccs2)cc1 (centres undefined),–,10.5,32.6 µM (active),–
CC(=O)N/C(=C/c1ccccc1)C(=O)NCCO,-18.3% (inactive),7.72,–,–
O=C(C1COc2ccccc2O1)N1CCCC1 (centres undefined),–,0.347,6.51 µM (active),–
